From PubChem
A selection: hits, their analogues and other compounds. The true share with any hit is near 19%.
HT1080 IDH1KD tx – toxicity to HT-1080 IDH1 knockdown cells (counter line); AID 686971; Potency, µM (series often up to 46.1 µM), for inactives: top-dose activity, negative = toxicity, usual class: cytotoxic; hit rate 2% among 360,000; HT-1080 IDH1 knockdown viability, ATP luminescence, 48 h;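 also: potency is read from the fitted curve at half-maximal effect; 0% = DMSO wells and -100% = cell-free medium wells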
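HT-1080-IDH1KD cells (IDH1 knocked down), 750/well in RPMI with 5% FBS, treated with compound 48 h at 37 degrees C. Viability by CellTiter-Glo luminescence, normalised to DMSO and no-cell wells; concentration-response curves classed.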
DT40 TDP1 CPT – DT40-hTDP1 cell growth loss with CPT; Potency, µM (top dose mostly 46.2 µM), for the others: top-dose activity change, negative = growth inhibition, most hits filed as inhibitors; chicken DT40 Tdp1-/-;hTDP1 cells + 20 nM CPT, ATP luminescence, 48 h; hit rate 12% among 420,000; also: potency is read from the fitted curve at half-maximal effect; nearly all actives have a fitted effect of over 55% in size
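Cell growth measured by CellTiter-Glo luminescence after a minimum 48 h, 37 C compound exposure with 20 nM CPT in Tdp1-knockout DT40 cells stably expressing hTDP1, seeded 400/well; qHTS titration format.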
TDP1 cell noCPT – qHTS for Inhibitors of human tyrosyl-DNA phosphodiesterase 1 (TDP1): qHTS in cells in absence of CPT. DT40 Tdp1-/- hTDP1 cells, no CPT, ATP luminescence, 48 h. Potency, µM (series often up to 46.2 µM), for inactives: top-dose activity change, negative = growth inhibition, most hits filed as inhibitors. hit rate 15% among 420,000; also: potency is read from the fitted curve at half-maximal effect; nearly all actives have a fitted effect of over 55% in size
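No-CPT arm: Tdp1-/-;hTDP1 DT40 cells (400/well) plus compounds, incubated ≥48 hr at 37 °C. Readout CellTiter-Glo luminescence.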
uPA generation – blocks generation of uPA at the cell surface | AID 540303 | hit rate 0.31% among 330,000 | Potency, µM (top dose mostly 38.3 µM), for inactives: at the top dose activity change, negative = inhibition, hits mostly inhibitors | cell surface uPA generation assay, qHTS; active = well fitted inhibition curve with a large enough effect; inconclusive = small, poorly fitted or top-dose-only effect; inactive = no such curve, though single readings can be large or run the other way; tested in mouse RAW 264.7 cells; also: potency is read from the fitted curve at half-maximal effect; nearly all actives have a fitted effect of over 55% in size
IL1B secr inh – inflammasome signaling inhibition, IL-1 beta readout | activity change, % at 57.5 µM | THP-1 LPS/ATP IL-1B secretion, AlphaLISA, 16 h; stronger effect = lower value | hit rate 4.7% among 360,000; in the data active = activity change below about -50%; inconclusive = mostly about -30% to -49%
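THP-1 cells pretreated 1 hr with compounds (up to 57.5 uM final), then stimulated with LPS (250 ng/mL final) plus ATP (1.25 mM final); secreted IL-1B measured by AlphaLISA after 16 hr, decreased signal indicating inhibition.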
HT1080-NT tox – kills 2HG-producing HT-1080-NT fibrosarcoma cells; HT-1080-NT fibrosarcoma viability, CellTiter-Glo ATP luminescence, 48 h; Potency, µM (doses to about 46.1 µM), for the others: top-dose activity, negative = less viability, most hits filed as cytotoxic; hit rate 1.6% among 360,000;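 also: NT is the 2HG producing partner of a matched IDH1 knockdown line; potency is read from the fitted curve at half-maximal effect; 0% = DMSO-treated cells and -100% = media-only wells without cells; nearly all actives have a fitted effect of over 55% in size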
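A 48-hour cytotoxicity screen used HT-1080-NT cells plated 2 hours before compound delivery. ATP-based CellTiter-Glo luminescence measured viability, normalized to DMSO and no-cell controls.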
The depositor's hits bear a star; i = inactive; ? = inconclusive; . = no result shown; [ ] = another dose, or the depositor's remark. Unless noted, calls follow the shape of the dose curve; as a rule, active = well fitted curve in the direction sought with a large enough effect; inconclusive = small, poorly fitted or top-dose-only effect, or another doubt; inactive = no such curve, though single readings can be large; an effect the other way counts as inactive or inconclusive. Unless noted, % is scaled to controls: 0 for no effect and ±100 for the full control effect.

SMILES	HT1080 IDH1KD tx	DT40 TDP1 CPT	TDP1 cell noCPT	uPA generation	IL1B secr inh	HT1080-NT tox
Fc1ccccc1CSc1ccc(-c2ccco2)nn1	11.5%	-22.5%	?	-9.0%	-6.1	-2.5%
O=C(CSc1nc2ccc(Cl)cc2[nH]1)NCCc1ccccc1	-6.8%	?	20.6µM*	1.8%	-15.0	-8.3%
Fc1cccc(CSc2ccc(-c3cccs3)nn2)c1	.	-28.5%	?	.	.	.
COc1ccc2ccccc2c1CN1CCCC(n2cc(C(=O)N3CCCC3)nn2)C1 (centres undefined)	.	-0.1%	-9.0%	.	.	.
Cc1cc(C)c(Cn2cnc3nc4c(cc3c2=O)CCCC4)c(C)c1	.	-20.4%	?	.	.	.
CCCCCCCC#Cc1ccccc1/C=N/S(=O)c1ccc(C)cc1 (centres undefined)	4.9%	11.6µM*	18.4µM*	?	32.1	12.5%
NS(=O)(=O)c1ccc(CCNC(=O)/C=C/c2ccc([N+](=O)[O-])cc2)cc1	-1.3%	?	14.6µM*	-0.5%	0.1	-3.9%
Cc1oc(-c2ccc(Cl)cc2)nc1Cn1c(=O)cc(C)c2c(C)nn(-c3cccc(F)c3)c21	.	-2.1%	-10.8%	.	.	.
CCOC(=O)c1oc2ccccc2c1CN1CCCCC1	5.3%	-12.0%	-1.1%	6.8%	1.8	11.3%
CCOc1ccccc1NC(=O)c1cc(-c2ccccn2)nc2ccccc12	-0.4%	20.6µM*	10.3µM*	?	?	18.4%
CC(C)N(C(=O)c1nn(C)c2c1CSc1ccccc1-2)C1CCCCC1	-21.7%	20.6µM*	10.3µM*	4.1%	-17.6	?
CC(=O)c1cccc(NC(=O)Cn2nc(C(F)(F)F)c3c2CCC3)c1	.	?	-20.9%	.	.	.
O=C([C@@H]1C[C@@H](Sc2nc3ccccc3[nH]2)CN1CC1CCCCC1)N1CCOCC1	.	-3.5%[9.04 µM]	-16.1%	.	.	.
Cn1ncc2c(O/N=C(\N)c3ccc(C(C)(C)C)cc3)ncnc21	6.51µM*	2.59µM*	2.91µM*	1.3%	-101.3*	18.4µM*
Cc1ccc(Nc2c(-c3ccc(N4CCOCC4)cc3)nc3ccc(Cl)cn23)cc1	.	-20.1%	-21.1%	.	.	.
CCOC(=O)c1ccc(C(=S)N2CCCC2)cc1	14.6%	8.9%	1.9%	1.5%	11.4	-0.1%
COc1ccc2c(c1)OCC(Cc1ccc(OC)c(OC(C)=O)c1)C2=O (centres undefined)	.	0.651µM*	0.651µM*	.	.	.
CCOc1ccc(NC(=O)c2cccc(OC(=S)N3CCC(C)CC3)c2)cc1	6.4%	-18.0%	?	2.2%	35.7	17.9%
N#Cc1cccc(-c2nc(N3CCNCC3)c3ccccc3n2)c1	.	?	18.4µM*	.	.	.
N#Cc1cn(-c2cccc(C(F)(F)F)c2)c(=O)[nH]c1=O	-15.6%	8.2%	-4.2%	4.6%	26.8	-14.3%
CCc1ccc(CN2CCCC(CNS(=O)(=O)c3ccc(OC)cc3)C2)cc1 (centres undefined)	-29.8%	-18.8%	?	-7.8%	-94.3*	-32.2%
CCOC(=O)Cn1nc(C)c(NC(=O)c2ccc(Cl)c([N+](=O)[O-])c2)c1C	-13.8%	-24.1%	?	0.0%	-84.8*	-15.0%
Clc1cccc(N2CCN(CCCN3CCN(c4ccccc4)CC3)CC2)c1	?	25.9µM*	?	-3.8%	-52.9*	-25.8%
Cc1ccc(NC(=O)N2CCc3cc(S(=O)(=O)N4CCC(C)CC4)ccc32)cc1	.	-17.4%	-20.3%	.	.	.
O=S(=O)(c1cccc(F)c1)N1CCN(Cc2cc3c(cc2Br)OCCO3)CC1	?	?	?	8.9%	-6.6	0.7%[9.24 µM]
SMILES	HT1080 IDH1KD tx	DT40 TDP1 CPT	TDP1 cell noCPT	uPA generation	IL1B secr inh	HT1080-NT tox
CCC(CC)C(=O)Nc1nnc(S(=O)(=O)N(C)c2cc(C)cc(C)c2)s1	.	-23.5%	?	.	.	.
O=C(CSc1ncnc2c1cnn2-c1ccc(F)cc1)NC1CCCC1	22.1%	18.4µM*	20.6µM*	3.2%	i	14.2%
COc1ccc(NC(=O)c2ccc3c(c2)CCN3S(=O)(=O)c2ccc(C)cc2)cc1Cl	.	-23.6%	-12.7%	.	.	.
COc1ccc(-c2csc(NC(=O)CSc3nc(SC)ns3)n2)cc1	-4.0%	?	23.1µM*	?	9.2	-8.3%
CCOc1ccc(NC(=O)c2ccc(F)cc2F)cc1	-9.4%	-19.0%	-28.2%	-16.4%	-15.8	-4.0%
CN(C)c1ccnc(-c2ccccc2C(F)(F)F)n1	.	-25.2%	?	.	.	.
CCC1CN(C(=O)N2CCC(C(=O)NCc3ccccc3C)CC2)c2ccccc2O1 (centres undefined)	-3.0%	18.4µM*	20.6µM*	2.2%	13.7	0.0%
O=C1c2ccccc2NC(c2ccc(-c3ccc(Br)cc3)o2)N1O (centres undefined)	11.2µM*	?	?	.	100.6	7.94µM*
COCc1c(C(=O)OCc2nc3ccsc3c(=O)[nH]2)oc2ccccc12	2.9%	-5.9%	6.6%	18.5%	56.2	4.4%
Cn1c(=O)[nH]c(=O)c2c1nc(N1CCCCCC1)n2CCSc1nc2ccccc2o1	9.0%	-13.6%	-11.4%	?	17.0	4.7%
OC[C@H]1O[C@H](OC[C@H]2OC(O)[C@H](O)[C@@H](O)[C@@H]2O)[C@H](O)[C@@H](O)[C@@H]1O (some centres undefined)	6.3%	-15.6%	-1.3%	-6.3%	2.8	27.4%
Clc1ccc(-c2csc(N3CCSCC3)n2)cc1	7.8%	-16.4%	28.6%	14.4%	7.3	6.3%
C=CCNc1nnc(Cc2ccc(C(C)C)cc2)c(=O)[nH]1	-23.1%	7.31µM*	3.26µM*	?	5.9	-5.3%
CN1/C(=C/C=C(C#N)C#N)C(C)(C)c2ccccc21	3.2%	-20.7%	1.4%	0.9%	14.3	7.6%
COc1ccccc1NC(=O)N1CCC(NC(=O)C(Cc2ccccc2F)NC(C)=O)CC1 (centres undefined)	4.1%	-6.3%	9.3%	2.2%	11.6	1.5%
CCC(=O)N/C(N)=N/c1nc(C)c2cc(C)c(C)cc2n1	1.8%	-20.9%	?	5.7%	.	6.8%
Cc1cccc(NC(=O)c2ccc([N+](=O)[O-])o2)c1C	18.4µM*	?	?	-11.9%	-88.9*	23.1µM*
